Several values for one entry are separate records, joined by “and”; a condition that tells them apart may be missing. Identical values can stand only once. Unmarked numbers belong to inactive results. Results filed as inconclusive are left out. Entries that show only a call come without a potency. Activity calls are given as the source filed them. Unless noted, the call rests on the fitted dose curve; in most records, active means well fitted curve in the direction sought with a large enough effect; inconclusive means small, poorly fitted or top-dose-only effect, or another doubt; inactive means no such curve, though single readings can be large; an effect the other way counts as inactive or inconclusive.
How the values were obtained:
[1] = target: Cytochrome P450 3A4 (Homo sapiens) (UniProt P08684); assay: qHTS Assay for Activators of Cytochrome P450 3A4 (AID 885); conditions: recombinant CYP3A4, Luciferin-PPXE luminescence, 60 min; series mostly up to 57.1 µM; further: nearly all actives have a fitted effect of over 65% in size
Sequence of Cytochrome P450 3A4 (Homo sapiens) (P08684 whole entry, looked up): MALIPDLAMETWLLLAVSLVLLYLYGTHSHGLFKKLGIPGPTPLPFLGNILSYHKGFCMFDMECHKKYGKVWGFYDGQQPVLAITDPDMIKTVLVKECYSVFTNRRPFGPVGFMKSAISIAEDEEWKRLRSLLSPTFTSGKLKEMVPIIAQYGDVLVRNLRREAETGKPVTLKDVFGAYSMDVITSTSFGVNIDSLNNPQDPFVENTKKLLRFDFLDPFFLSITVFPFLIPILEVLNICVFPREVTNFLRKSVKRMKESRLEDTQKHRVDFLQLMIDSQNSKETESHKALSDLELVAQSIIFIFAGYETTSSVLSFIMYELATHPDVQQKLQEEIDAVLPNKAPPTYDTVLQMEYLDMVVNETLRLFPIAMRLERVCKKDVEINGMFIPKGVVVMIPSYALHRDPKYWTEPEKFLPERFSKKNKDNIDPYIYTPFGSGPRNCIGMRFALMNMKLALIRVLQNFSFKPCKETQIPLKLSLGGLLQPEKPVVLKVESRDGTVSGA
How it was run: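 Signal was normalized against complete inhibition by 57 uM ketoconazole. The reaction used 20nM CYP3A4 with 25uM Luciferin-PPXE, 10-min compound preincubation and a 60-min NADPH-supported step at RT.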

[2] = target: Peroxisome proliferator-activated receptor delta (Homo sapiens) (UniProt Q03181); assay: qHTS assay for small molecule antagonists of peroxisome proliferator-activated receptor delta signaling (AID 588535; active means well fitted inhibition curve with a large enough effect in the signal ratio, with a control signal flat, not every such curve was filed as active; the % refers to the signal ratio); conditions: HEK293T PPARd-UAS-bla, beta-lactamase FRET ratio, 18 h; series mostly up to 76.7 µM
Sequence of Peroxisome proliferator-activated receptor delta (Homo sapiens) (Q03181 whole entry, looked up): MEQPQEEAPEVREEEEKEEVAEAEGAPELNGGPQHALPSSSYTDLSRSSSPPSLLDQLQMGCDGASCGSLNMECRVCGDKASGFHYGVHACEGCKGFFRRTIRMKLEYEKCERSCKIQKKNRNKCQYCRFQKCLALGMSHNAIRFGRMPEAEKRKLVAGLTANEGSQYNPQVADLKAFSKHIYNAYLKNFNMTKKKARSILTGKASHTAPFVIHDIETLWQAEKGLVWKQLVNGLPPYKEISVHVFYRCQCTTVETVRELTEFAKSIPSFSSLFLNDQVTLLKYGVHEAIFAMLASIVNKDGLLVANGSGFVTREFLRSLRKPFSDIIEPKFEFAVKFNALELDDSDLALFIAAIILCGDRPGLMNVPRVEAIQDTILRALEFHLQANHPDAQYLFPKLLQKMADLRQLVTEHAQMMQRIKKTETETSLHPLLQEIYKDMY
How it was run: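 Cell-based beta-lactamase assay in antagonist mode: 4000 HEK293T PPAR-delta-UAS-bla cells per well, 5 hr preincubation then 18 hr compound incubation at 37 C. IC50 obtained by Hill equation fitting.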

[3] = target: ATP-dependent 6-phosphofructokinase (Trypanosoma brucei brucei) (UniProt O15648); assay: qHTS Assay to Find Inhibitors of T. brucei phosphofructokinase: hit validation (AID 492961);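 further: luminescence reports ADP formed as PFK phosphorylates fructose-6-phosphate with ATP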; conditions: T. brucei PFK, ADP-Glo luminescence; series mostly up to 51.4 µM
Sequence of ATP-dependent 6-phosphofructokinase (Trypanosoma brucei brucei) (O15648 whole entry, looked up): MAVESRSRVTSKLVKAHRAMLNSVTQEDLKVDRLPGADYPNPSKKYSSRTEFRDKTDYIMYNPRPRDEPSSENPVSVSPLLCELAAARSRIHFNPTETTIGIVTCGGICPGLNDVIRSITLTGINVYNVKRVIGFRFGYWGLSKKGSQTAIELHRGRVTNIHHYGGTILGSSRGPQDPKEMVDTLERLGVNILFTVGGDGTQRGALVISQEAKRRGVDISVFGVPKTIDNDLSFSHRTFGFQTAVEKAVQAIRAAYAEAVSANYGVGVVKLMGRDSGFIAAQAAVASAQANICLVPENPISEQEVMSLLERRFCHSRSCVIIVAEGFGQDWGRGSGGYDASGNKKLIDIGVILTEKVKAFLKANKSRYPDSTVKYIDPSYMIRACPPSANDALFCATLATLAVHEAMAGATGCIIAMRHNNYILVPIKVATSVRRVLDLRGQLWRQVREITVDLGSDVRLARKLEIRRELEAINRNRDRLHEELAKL
How it was run: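 In this biochemical qHTS validation, titrated compounds were tested against 1.25 nM PFK with 0.1 mM ATP and 0.5 mM F6P. Percent activity came from controls lacking or containing enzyme.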

[4] = target: Ubiquitin carboxyl-terminal hydrolase 1 (Homo sapiens) (UniProt O94782); assay: Inhibitors of USP1/UAF1: Pilot qHTS (AID 504865); conditions: purified USP1/UAF1, Ub-rhodamine cleavage fluorescence; series mostly up to 114 µM;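 further: rhodamine fluorescence freed from ubiquitin-rhodamine substrate followed over time; top concentration of the series differs between compounds; nearly all actives have a fitted effect of over 35% in size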
Sequence of Ubiquitin carboxyl-terminal hydrolase 1 (Homo sapiens) (O94782 whole entry, looked up): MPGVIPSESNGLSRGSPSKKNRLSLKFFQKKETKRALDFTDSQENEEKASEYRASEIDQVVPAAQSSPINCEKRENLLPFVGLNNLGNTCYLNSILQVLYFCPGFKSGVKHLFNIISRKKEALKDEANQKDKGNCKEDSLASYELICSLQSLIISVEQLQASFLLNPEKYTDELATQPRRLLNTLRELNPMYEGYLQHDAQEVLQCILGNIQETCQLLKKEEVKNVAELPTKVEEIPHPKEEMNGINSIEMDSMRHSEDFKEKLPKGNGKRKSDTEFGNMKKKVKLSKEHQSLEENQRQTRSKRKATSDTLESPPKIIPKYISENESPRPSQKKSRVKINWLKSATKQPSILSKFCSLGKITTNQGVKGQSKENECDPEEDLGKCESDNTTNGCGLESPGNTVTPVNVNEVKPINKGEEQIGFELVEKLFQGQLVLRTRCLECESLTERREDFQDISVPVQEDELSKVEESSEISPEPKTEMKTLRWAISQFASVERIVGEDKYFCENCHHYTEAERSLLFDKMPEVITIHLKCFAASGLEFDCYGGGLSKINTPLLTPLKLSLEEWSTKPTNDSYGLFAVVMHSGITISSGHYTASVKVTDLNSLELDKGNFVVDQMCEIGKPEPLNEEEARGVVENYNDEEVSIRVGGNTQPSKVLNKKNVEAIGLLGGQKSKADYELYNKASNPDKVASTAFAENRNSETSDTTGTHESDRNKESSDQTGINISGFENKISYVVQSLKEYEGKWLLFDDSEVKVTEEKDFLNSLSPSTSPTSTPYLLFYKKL
How it was run: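 USP1/UAF1 complex at 1 nM preincubated 15 min at room temperature with compound, then Ub-Rho substrate added at 150 nM final. Fluorescence (480/540 nm) read kinetically in 50 mM HEPES pH 7.8, 0.5 mM EDTA, 1 mM TCEP, 0.1 mg/ml BSA, 0.01% Tween-20.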

[5] = qHTS profiling for inhibitors of Plasmodium falciparum proliferation (AID 504749); further: nearly all actives have a fitted effect of over 60% in size; conditions: P. falciparum in erythrocytes, SYBR Green DNA, 72 h
How it was run: (§1)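 Three-day growth assay of blood-stage parasites in erythrocytes (0.3% parasitemia, 2.5% hematocrit) at 37 C, 5% CO2, quantified by SYBR Green DNA staining after overnight detergent lysis.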

AS120 = assay: as above; conditions: P. falciparum in erythrocytes, SYBR Green DNA, 72 h; series mostly up to 28.7 µM
How it was run: as §1

ATS189 = assay: as above; conditions: P. falciparum in erythrocytes, SYBR Green DNA, 72 h; series mostly up to 28.7 µM
How it was run: as §1

CP192 = assay: as above; conditions: P. falciparum in erythrocytes, SYBR Green DNA, 72 h; series mostly up to 28.7 µM
How it was run: as §1

CP194 = assay: as above; conditions: P. falciparum in erythrocytes, SYBR Green DNA, 72 h; series mostly up to 28.7 µM
How it was run: as §1

CP203 = assay: as above; conditions: P. falciparum in erythrocytes, SYBR Green DNA, 72 h; series mostly up to 28.7 µM
How it was run: as §1

CP247 = assay: as above; conditions: P. falciparum in erythrocytes, SYBR Green DNA, 72 h; series mostly up to 28.7 µM
How it was run: as §1

P94_40 = assay: as above; conditions: P. falciparum in erythrocytes, SYBR Green DNA, 72 h; series mostly up to 28.7 µM
How it was run: as §1

PC49 = assay: as above; conditions: P. falciparum in erythrocytes, SYBR Green DNA, 72 h; series mostly up to 28.7 µM
How it was run: as §1

[6] = Cell Viability - H-4-II-E (AID 543); conditions: H-4-II-E rat hepatoma viability; series mostly up to 92.2 µM; further: nearly all actives have a fitted effect of over 35% in size
How it was run: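 Rat hepatoma H-4-II-E cells (1500/well) were plated, incubated 5 hr at 37 °C, then exposed to compounds for 40 hr at 37 °C. Cellular ATP was read by CellTiter-Glo luminescence; AC50 came from Hill-equation fits of concentration-response data.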

[7] = target: Bile acid receptor (Homo sapiens) (UniProt Q96RI1); assay: qHTS assay for small molecule agonists of farnesoid X receptor signaling (AID 588527; calls by dose curve); conditions: HEK293T FXR-UAS-bla, beta-lactamase ratio, 16 h; stronger effect = higher value
Sequence of Bile acid receptor (Homo sapiens) (Q96RI1 whole entry, looked up): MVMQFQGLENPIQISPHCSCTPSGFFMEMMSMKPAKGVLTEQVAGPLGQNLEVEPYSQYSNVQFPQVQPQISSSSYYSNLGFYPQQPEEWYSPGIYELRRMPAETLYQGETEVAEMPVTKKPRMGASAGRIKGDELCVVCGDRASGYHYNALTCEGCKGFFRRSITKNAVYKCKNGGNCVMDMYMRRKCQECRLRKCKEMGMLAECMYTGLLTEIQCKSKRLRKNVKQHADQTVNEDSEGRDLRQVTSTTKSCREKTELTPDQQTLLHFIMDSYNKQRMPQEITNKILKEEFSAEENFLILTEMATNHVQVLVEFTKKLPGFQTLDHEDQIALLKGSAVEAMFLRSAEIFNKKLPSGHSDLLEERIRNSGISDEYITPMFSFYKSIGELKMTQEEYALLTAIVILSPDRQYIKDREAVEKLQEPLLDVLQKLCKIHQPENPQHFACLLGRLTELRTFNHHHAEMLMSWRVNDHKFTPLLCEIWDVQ
How it was run: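 Agonist-mode beta-lactamase reporter in GeneBLAzer FXR-UAS-bla HEK293T cells, titration up to 92 uM, 16 h exposure at 37 C, CCF4 fluorescence. Response scaled to DMSO (0%) and 100 uM chenodeoxycholic acid (100%), then Hill-fitted for EC50 and efficacy.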

[8] = qHTS assay to identify small molecules that stimulate interleukin-8 (IL-8) secretion (AID 651758; active means well fitted activation curve with a large enough effect in the signal ratio; the % refers to the signal ratio); conditions: HTRF ratio (665/615); series mostly up to 92.2 µM
How it was run: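 Secreted IL-8 measured by TR-FRET sandwich (cryptate and XL665 antibodies) from THP-1 cells exposed to compound overnight (16 hrs, 37 C).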

[9] = Confirmation and Secondary Assay for Modulators of Hemoglobin Beta Chain Splicing at IVS2 654 locus (AID 910); conditions: HeLa EGFP-654 splicing reporter, GFP fluorescence, 48 h; series mostly up to 46.1 µM;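 further: HeLa cells stably carrying EGFP split by mutant beta-globin IVS2-654 intron; per-well total GFP intensity by laser scanning cytometry after 2-day treatment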
How it was run: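 Readout: per-well total peak green fluorescence (488 nm ex, 500–520 nm em) from objects 5–250 µm, reflecting correct splicing of an EGFP-654 reporter. Compounds were applied for 2 days at 37 °C to overnight-plated HeLa EGFP-654 cells; controls were DMSO and 500 nM IVS2-654 PNA.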

[10] = Confirmation and Secondary Assay for Modulators of Hemoglobin Beta Chain Splicing at IVS2 705 locus (AID 930); conditions: HeLa EGFP-705 splicing reporter, GFP fluorescence, 48 h; series mostly up to 46.1 µM;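 further: HeLa cells stably expressing the EGFP-705 splicing reporter; GFP fluorescence per well restored by corrected splicing of the IVS2-705 intron in EGFP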
How it was run: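 HeLa EGFP-705 reporter; 500 cells/well, o/n 37C 5% CO2; cpd 2 d; 488 ex/500-520 em laser scan; total peak GFP intensity/well. Ref: 500 nM […] antisense PNA.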

[11] = AP1 Signaling Pathway (AID 357; active means well fitted curve in either direction with a large enough effect, not every such curve was filed as active;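 further: ME-180 reporter cells stimulated with EGF at its EC50 level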); conditions: ME-180 AP-1-bla reporter, EGF-induced, beta-lactamase ratio, 5 h; series mostly up to 17.2 µM
How it was run: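 Cells are seeded overnight, exposed to compound titrations and an EC50 level of EGF for 5 hours at 37 °C, then loaded with CCF4 dye for 2.5 hours. Beta-lactamase activity under the AP-1 element is read as a blue/green ratio.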

[12] = Stat Signaling Pathway (AID 446; active means well fitted curve in either direction with a large enough effect, not every such curve was filed as active;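 further: ME-180 cervical cancer cells given 40 pM IL-6 alongside compound; SIE-controlled beta-lactamase reporter measured as 460/530 nm FRET emission ratio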); conditions: ME-180 SIE beta-lactamase reporter, IL-6 stimulated, 5 h; series mostly up to 17.2 µM
How it was run: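 Reporter line: ME-180 cervical carcinoma, SIE-beta-lactamase. Treatment: compound with 40 pM IL-6, 5 hrs, 37 C, in low-serum OPTI-MEM with 10 mM HEPES pH 7.3. Detection: 460/530 nm fluorescence.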

[13] = at 12.8 µM (top of the series), parasite line A
[14] = at 12.8 µM (top of the series), parasite line B

With `COC1=CC(=O)O[C@@H](/C=C/c2ccc3c(c2)OCO3)C1` the Potency [1] was “inactive” and the Potency [2] was “inactive”.
In the case of `C[C@]12CC[C@H]3[C@@H](CCC4=CC(=O)CC[C@@]43C)[C@@H]1CC[C@@H]2O`, the Potency [3] is reported as “inactive”, the Potency [4] is reported as “inactive” and the activity, negative = inhibition ([5]; at 28.7 µM (top of the series), parasite line A) is reported as -11.8%. The activity, negative = inhibition ([5]; at 28.7 µM (top of the series), parasite line B) was -14.6%, the Potency (AS120) was “inactive” and the Potency (ATS189) was “inactive”. The Potency (CP192) was “inactive”, the Potency (CP194) was “inactive” and the Potency (CP203) was “inactive”. For the same compound, the Potency (CP247) was “inactive”, the Potency (P94_40) was “inactive” and the Potency (PC49) was “inactive”.
For `c1ccc(-c2ccccc2)cc1`, the Potency [6] was “inactive”, the activation [7] was -2.99% and -4% and the Potency [2] was “inactive”. For the same compound, the Potency [8] was “inactive”.
`CCCCCCCCCCCCCC(=O)O` showed an activation [7] of 0.574%.
Compound `C=CC(C)(CCC=C(C)C)OC(C)=O` (stereo not drawn) has an activation [7] of -2.23%.
With `c1ccc(OP(Oc2ccccc2)Oc2ccccc2)cc1` the Potency [8] was “inactive”.
With `CCN1C[C@@]2(C)CC[C@@H](OC)[C@@]34C2C(O)[C@@]2(OCO[C@]25CC(OC)C2C[C@@]3(O)C5C2O)C14` (stereo partly drawn) the Potency [1] was “inactive”, the Potency [9] was “inactive” and the Potency [10] was “inactive”. The Potency [4] was “inactive”.
In the case of `CCCCOCCOP(=O)(OCCOCCCC)OCCOCCCC`, the Potency [1] is reported as “inactive” and the Potency [2] is reported as “inactive”.
In the case of `COc1ccc(N)cc1`, the Potency [1] is reported as “inactive”, the Potency [2] is reported as “inactive” and the Potency [8] is reported as “inactive”.
With `COc1ccc2c(c1)[C@@]13CCCCC1[C@@H](C2)N(C)CC3` (stereo partly drawn) the Potency [9] was “inactive”, the Potency [10] was “inactive” and the Potency [4] was “inactive”.
For `CC(Cl)Cl`, the Potency [2] was “inactive”.
In the case of `CN=C=S`, the Potency [6] is reported as “inactive” and the activation [7] is reported as 2.73% and -2.27%.
Compound `OCC(Br)CBr` (stereo not drawn) has an activation [7] of 0.562%.
For `CC(C)(C)OO`, the Potency [6] was “inactive” and the Potency [8] was “inactive”.
With `Cc1cccc(C#N)c1` the Potency [2] was “inactive”.
With `COc1ccc(/C=C/c2cc(O)cc(O)c2)cc1` the Potency [9] was “inactive”, the Potency [10] was “inactive” and the Potency [4] was “inactive”.
With `O=C=NC1CCCCC1` the activation [7] was -4.4% and -2.88% and the Potency [8] was “inactive”.
In the case of `C=CC(C)=O`, the activation [7] is reported as -1.53% and the Potency [2] is reported as “inactive”.
With `CCOP(=S)(OCC)Oc1ccc([N+](=O)[O-])cc1` the Potency [6] was “inactive” and the Potency [1] was “inactive”.
In the case of `C[C@@]12CCC(=O)C=C1C=C[C@H]1[C@H]3CC[C@](O)(CCC(=O)O)[C@]3(C)CC[C@@H]12`, the outcome [11] is reported as “inactive”, the outcome [12] is reported as “inactive” and the Potency [3] is reported as “inactive”. For the same compound, the Potency [4] was “inactive”, the activity, negative = inhibition [5, 13] was 9.22% and the activity, negative = inhibition [5, 14] was 6.42%. The Potency (AS120) was “inactive”, the Potency (ATS189) was “inactive” and the Potency (CP192) was “inactive”. For the same compound, the Potency (CP194) was “inactive”, the Potency (CP203) was “inactive” and the Potency (CP247) was “inactive”. For the same compound, the Potency (P94_40) was “inactive” and the Potency (PC49) was “inactive”.
With `CC(=O)OC1CC[C@@]2(C)C3CC[C@]4(C)C(=O)CCC4C3CC[C@H]2C1` (stereo partly drawn) the Potency [9] was “inactive” and the Potency [10] was “inactive”.
In the case of `CC1=CCCC2C1(C)CCC(C)C2(C)CC/C(C)=C/C[n+]1cn(C)c2c(N)ncnc21` (stereo not drawn), the Potency [1] is reported as “inactive”, the Potency [9] is reported as “inactive” and the Potency [10] is reported as “inactive”.
For `CCCCCCCC(=O)Cl`, the Potency [8] was “inactive”.
In the case of `ClC(Cl)=C(Cl)Cl`, the Potency [6] is reported as “inactive”, the activation [7] is reported as 0.975% and -2.66% and the Potency [8] is reported as “inactive”.
In the case of `C[C@@]12CCC3C(CCC4=CC(=O)CC[C@]43C)C1CCC2O` (stereo partly drawn), the Potency [9] is reported as “inactive” and the Potency [10] is reported as “inactive”.
For `C[N+](C)(C)Cc1ccccc1`, the Potency [8] was “inactive”.
With `O=C(Cl)C(Cl)(Cl)Cl` the Potency [6] was “inactive”.
For `ClC(Cl)(Cl)c1ccccc1`, the activation [7] was -1.47% and 0.945% and the Potency [2] was “inactive”.
With `ClC(Cl)=C(Cl)C(Cl)=C(Cl)Cl` the Potency [2] was “inactive” and the Potency [8] was “inactive”.
In the case of `CC(C)(C)NC[C@H](O)c1cc(Cl)c(N)c(Cl)c1`, the outcome [11] is reported as “inactive”, the outcome [12] is reported as “inactive” and the Potency [4] is reported as “inactive”.
With `CCC[CH2][Sn]([Cl])([Cl])[Cl]` the activation [7] was -3.23% and -2.97%.
In the case of `CO[C@@H](C)[C@](O)(C(=O)OCC1=CCN2CC[C@@H](O)[C@H]12)C(C)C`, the outcome [11] is reported as “inactive”, the outcome [12] is reported as “inactive” and the Potency [4] is reported as “inactive”.
In the case of `Cc1[nH]c2ccccc2c1CN(C)C`, the Potency [1] is reported as “inactive”, the Potency [9] is reported as “inactive” and the Potency [10] is reported as “inactive”. For the same compound, the Potency [4] was “inactive”.
With `CN(C)[C@@H]1C(=O)C(C(N)=O)=C(O)[C@]2(O)C(=O)C3=C(O)c4c(O)ccc(Cl)c4[C@](C)(O)[C@H]3C[C@@H]12` the outcome [11] was “inactive”, the outcome [12] was “inactive” and the Potency [3] was “inactive”. For the same compound, the activity, negative = inhibition [5, 13] was -8.57%, the activity, negative = inhibition [5, 14] was -7.26% and the Potency (AS120) was “inactive”. For the same compound, the Potency (ATS189) was “inactive”, the Potency (CP192) was “inactive” and the Potency (CP194) was “inactive”. The Potency (CP203) was “inactive”, the Potency (CP247) was “inactive” and the Potency (P94_40) was “inactive”. For the same compound, the Potency (PC49) was “inactive”.
With `CCOc1ccc(N)cc1` the Potency [6] was “inactive” and the Potency [8] was “inactive”.
For `O=[N+]([O-])c1cccc2ccccc12`, the Potency [2] was “inactive”.
`Nc1ccc(Br)cc1` gave an activation [7] of 0.791%.
